The record followed here is PubChem BioAssay.

Several values for one entry are separate records, joined by “and”; a condition that tells them apart may be missing. Equal entries are not always repeated. Inconclusive results are not listed. For some of these results: Measured potencies and affinities stand elsewhere. More than one record can exist for a structure, and the calls need not agree. Activity calls are given as the source filed them. Unless noted, no rule for the calls is given here.

Assay [1] can be described thus: polyglutamine-triggered caspase-3 activation inhibitors, cell-based (AID 1583). As to conditions: polyglutamine-induced caspase-3 activation, cell assay; stronger effect = higher value;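 tested at 10 µM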.
Assay [2] in a line: suppressors of polyQ aggregation in yeast, 75Q-TubU reporter (AID 1593). The settings on record: Yeast 75Q polyglutamine aggregation reporter.
Assay [3] is described as follows: rescue of polyQ-huntingtin neuronal dysfunction in worms, whole organism, C. elegans mechanosensory neurons, N-terminal huntingtin (AID 1599). The settings on record: touch response, stronger effect = higher value.
The nature of assay [4]: inhibitors of mitochondrial cytochrome c release, biochemical, purified mitochondria (AID 1603).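 Also: mouse liver mitochondria challenged with calcium chloride; signal normalized to the plate average as 100%.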 As to conditions: stronger effect = lower value.
A short description of assay [5]: inhibitors of polyQ protein aggregation (AID 1604). As to conditions: polyglutamine-induced protein aggregation inhibition assay; stronger effect = higher value; tested at 2.5 µM.
The nature of assay [6]: enhancers of glutamate uptake in motor neurons, MN-1 cell line (AID 1612).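 Also: tested at 1 µM final; 0% = mean of DMSO vehicle wells on each plate; positive means more glutamate uptake than control and negative means less.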 The settings on record: MN-1 motor neuron cells, stronger effect = higher value.
Assay [7] is described as follows: reducers of polyQ inclusions in PC12 cells, cell-based, NGF-treated PC12, GFPQ80 (AID 1614).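 Also: lower means fewer inclusions and 0 means no inclusions at all.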 As to conditions: PC12 NGF-treated GFP-polyQ80 inclusion reduction.
The nature of assay [8]: suppressors of polyglutamine aggregation in yeast, 75Q-TubH (AID 1616). As to conditions: S. cerevisiae 75Q-TubH polyglutamine aggregation suppression; stronger effect = higher value.
Assay [9] is described as follows: liver-stage malaria parasite growth inhibition, primary screen, cell-based, HepG2, luciferase luminescence, HepG2 viability (AID 624349; in the data active = parasite load remaining mostly below about 12%, no sharp cut-off; inactive = mostly above about 10%;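 also: 100% = mean of DMSO negative control wells on the same plate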). As to conditions: P. berghei liver stage in HepG2, luciferase luminescence, concentration not given here; parasite load remaining: stronger effect = lower value; viability: measured here: HepG2 viability without parasites.
Assay [10] in a line: differential killing of epithelial or mesenchymal cells, primary screen, imaging, PC-3E GFP, TEM4-18 mCherry, co-culture (AID 1345086;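 active = compounds killing one labelled cell type while sparing the other, by normalised counts and ratio limits, not self-fluorescent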;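 as to all read-outs here: cells exposed to compound for 72 h before imaging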;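 as to red/green cell ratio (normalised): normalised mesenchymal count divided by normalised epithelial count so high means epithelial killing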). As to conditions: imaging cell counts, at 1 µM; for red/green cell ratio (normalised): actives lie on both sides.
The nature of assay [11]: sensitizers of A549 cells to miR-34 induction, primary screen, imaging, A549 dox-inducible miR-34, nuclei and caspase counts (AID 1347080;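 active = compounds whose cell count with miR-34 switched on is under 0.7 times the count with it off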). As to conditions: A549 miR-34 inducible, Hoechst nuclei count, 48 h.
Assay [12] has as its target NAD(+) hydrolase SARM1 (Homo sapiens) (UniProt Q6SZW1). Briefly: SARM1 TIR NADase inhibitors, cell lysate, NAD-Glo luminescence (AID 1508614;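 active = compound whose remaining NAD level is above about 45 nM, limit read from the data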;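 also: higher remaining NAD means stronger inhibition of SARM1 NADase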). As to conditions: SAM-TIR HEK293T lysate NADase, at 1 µM, stronger effect = higher value.
The target of assay [13] is Mitogen-activated protein kinase 7 (Homo sapiens) (UniProt Q13164). Briefly: ERK5 transactivation activators in reporter cells, primary screen, cell-based, HTS (AID 1508626;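 active = luciferase signal above three times the same-plate solvent-only control wells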;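 also: luciferase driven by Gal4-ERK5 fusion binding five Gal4 sites before minimal TATA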). As to conditions: HeLa Gal4-ERK5 transactivation, 18 h, at 5 µM, stronger effect = higher value.
Assay [14] can be described thus: circadian clock period modulators, cell-based, LOPAC library, luminescence reporter (AID 2774).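 Also: values are relative to mean of DMSO wells on each plate.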 As to conditions: circadian reporter cells, at 7 µM, actives lie on both sides.
The subject of assay [15] is Hepatitis C virus NS3 helicase. Briefly: HCV NS3 helicase inhibitors, primary screen, biochemical, fluorescence polarization, LOPAC1280 library (AID 687035; in the data active = inhibition above about 37%). As to conditions: Purified HCV NS3 helicase, Cy5-dT15 ssDNA binding fluorescence polarization; stronger effect = higher value; concentration not given here.
A short description of assay [16]: Cy5 fluorescence quenching or enhancement artefacts, artefact control for HCV NS3 helicase inhibitor project, biochemical, LOPAC1280 (AID 687037). The settings on record: Cy5-DNA-NS3h complex fluorescence interference counterscreen.
The subject of assay [17] is Aerobactin synthetase IucA (Klebsiella pneumoniae). Nature of the assay: IucA aerobactin synthetase inhibitors, biochemical, Tocris library, absorbance (AID 1345561).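 Also: 100% = enzyme without compound and 0% = no enzyme.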 As to conditions: purified IucA enzyme assay, absorbance (OD) read-out; stronger effect = lower value;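 tested at 8 µM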.
In assay [18] the test system is Aerobactin synthetase IucA (Klebsiella pneumoniae, hypervirulent). Nature of the assay: IucA enzyme inhibition, biochemical, LOPAC library, absorbance readout (AID 1346212).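 Also: 100% = no compound wells and 0% = no enzyme wells.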 As to conditions: IucA enzyme assay, absorbance (OD) readout; stronger effect = lower value;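 tested at 8 µM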.
Assay [19] can be described thus: inhibitors of Cryptococcus chitosan production, flow cytometry, Cibacron Brilliant Red staining (AID 1347148).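 Also: compound exposure lasted three days at 37 degrees C.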 As to conditions: Cryptococcus neoformans chitosan, stronger effect = lower value; at 10 µM unless noted.
A short description of assay [20]: phospholipid biosynthesis inhibitors in animal cells, primary screen, cell-based, LOPAC library, screen 4 (AID 1347384). The settings on record: phospholipid biosynthesis inhibition screen, at 10 µM.
Assay [21] can be described thus: viability rescue of complex I mutant cybrids, primary screen, cell-based, galactose medium, ATP luminescence (AID 1645843;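 active = z-score of at least 1.8 in each of two replicates, scored against plate mean and spread of sample wells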;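 also: positive z means more ATP and so rescue of galactose-driven cybrid death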). As to conditions: complex I mutant cybrid cells, 72 h, stronger effect = higher value.
Assay [22] is described as follows: growth inhibition of DIPG glioma cells, dose response, cell-based, JHH-DIPG-1, MIPE4.0, CellTiter-Glo, qHTS (AID 1347062; cut-off not given, nearly all actives have AC50 up to about 27 µM). As to conditions: JHH-DIPG-1 viability, CellTiter-Glo ATP luminescence. A general note: In ATP-based viability assays light output follows the ATP content of the culture.
Assay [23] can be described thus: growth inhibition of DIPG glioma cells, dose response, cell-based, SU-DIPG-IV, MIPE4.0, CellTiter-Glo, qHTS (AID 1347063; cut-off not given, nearly all actives have AC50 up to about 30 µM;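 also: compound exposure lasted 48 hours before the viability readout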). As to conditions: SU-DIPG-IV viability, CellTiter-Glo ATP luminescence.
Assay [24] in a line: SU-DIPG-VI glioma cell viability, MIPE4.0 library, CellTiter-Glo luminescence, qHTS (AID 1347066; cut-off not given, nearly all actives have AC50 up to about 30 µM;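 also: cells exposed to compound for 48 hours before readout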). The settings on record: CellTiter-Glo ATP luminescence.
The mark [25] stands for this setting: measured here: epithelial PC-3E GFP cell survival.
Setting [26] is: measured here: mesenchymal TEM4-18 mCherry cell survival.
Setting [27] is: measured here: relative caspase fold change +Dox/-Dox.
Setting [28] is: measured here: total cells with miR-34 induction, stronger effect = lower value.
Where [29] appears, read: measured here: total cells without miR-34 induction.

Chain of NAD(+) hydrolase SARM1 (Homo sapiens) (Q6SZW1 whole entry, looked up, the tested form may be a part): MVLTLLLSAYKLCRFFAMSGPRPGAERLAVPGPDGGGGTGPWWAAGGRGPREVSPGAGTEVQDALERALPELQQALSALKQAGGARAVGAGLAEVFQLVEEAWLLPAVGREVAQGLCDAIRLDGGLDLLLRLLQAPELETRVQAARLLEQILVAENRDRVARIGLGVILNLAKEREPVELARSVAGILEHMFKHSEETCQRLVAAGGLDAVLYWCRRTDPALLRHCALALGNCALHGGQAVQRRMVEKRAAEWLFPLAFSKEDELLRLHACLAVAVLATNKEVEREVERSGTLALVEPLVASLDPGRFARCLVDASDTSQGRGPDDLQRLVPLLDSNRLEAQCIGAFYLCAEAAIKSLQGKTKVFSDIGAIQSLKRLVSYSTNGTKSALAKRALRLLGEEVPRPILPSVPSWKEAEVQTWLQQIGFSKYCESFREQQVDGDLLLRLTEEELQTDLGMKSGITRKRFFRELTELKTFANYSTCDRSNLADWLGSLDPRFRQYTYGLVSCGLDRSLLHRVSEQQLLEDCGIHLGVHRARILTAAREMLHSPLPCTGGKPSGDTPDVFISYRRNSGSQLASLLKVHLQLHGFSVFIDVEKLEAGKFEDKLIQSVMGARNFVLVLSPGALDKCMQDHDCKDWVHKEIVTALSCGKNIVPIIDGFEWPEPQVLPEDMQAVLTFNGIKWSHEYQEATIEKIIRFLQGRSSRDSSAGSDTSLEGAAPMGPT
Chain of Mitogen-activated protein kinase 7 (Homo sapiens) (Q13164 whole entry, looked up, the tested form may be a part): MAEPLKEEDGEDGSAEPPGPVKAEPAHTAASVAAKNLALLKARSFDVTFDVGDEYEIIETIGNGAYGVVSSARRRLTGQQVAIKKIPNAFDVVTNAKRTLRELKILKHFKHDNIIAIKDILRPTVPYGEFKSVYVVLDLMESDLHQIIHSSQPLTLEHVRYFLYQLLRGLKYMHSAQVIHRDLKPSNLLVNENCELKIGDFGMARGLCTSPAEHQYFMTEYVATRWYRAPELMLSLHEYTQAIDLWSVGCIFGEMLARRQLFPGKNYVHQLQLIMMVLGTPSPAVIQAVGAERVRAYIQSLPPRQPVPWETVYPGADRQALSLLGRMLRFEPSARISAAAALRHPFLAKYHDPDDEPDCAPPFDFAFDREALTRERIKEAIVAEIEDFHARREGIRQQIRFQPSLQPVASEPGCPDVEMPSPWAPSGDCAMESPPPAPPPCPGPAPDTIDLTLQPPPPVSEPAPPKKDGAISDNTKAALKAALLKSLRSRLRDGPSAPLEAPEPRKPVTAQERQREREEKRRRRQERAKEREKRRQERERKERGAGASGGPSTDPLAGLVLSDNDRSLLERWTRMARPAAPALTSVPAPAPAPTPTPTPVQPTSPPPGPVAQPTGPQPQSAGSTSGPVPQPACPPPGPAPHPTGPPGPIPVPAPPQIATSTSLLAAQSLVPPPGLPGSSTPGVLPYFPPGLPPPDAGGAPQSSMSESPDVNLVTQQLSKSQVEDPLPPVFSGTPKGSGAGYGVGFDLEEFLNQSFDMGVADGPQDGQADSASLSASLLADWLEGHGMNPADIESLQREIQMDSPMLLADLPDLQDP

Usually inhibition stands for the relative decrease from the control value, in per cent. One may read the viability as a read-out of living cells in per cent, often relative to untreated cells. For the compound `O=C1CN=C(c2ccccc2Cl)c2cc([N+](=O)[O-])ccc2N1`, in assay [1], the inhibition came to 12.9%. The compound also showed a score in assay [2] of 0.89. For the same compound, the rescue above control in assay [3] is -2.29. The cytochrome c release ratio in assay [4] came out at 0.98. Further, in assay [5], the inhibition of aggregation was 52.4%. In [6], the glutamate uptake change was -25.1%. The compound also registered an inclusion score in assay [7] of 2. This compound also had an aggregation suppression score in assay [8] of 0.77. Also, in assay [9], the parasite load remaining is 52.7% (inactive). Moreover, in assay [9], the viability came out at 99.8%. The red/green cell ratio (normalised) in [10] was 1.15 (inactive). For the same compound, the normalised cell number in assay [10] (setting [25]) was determined as 0.93; in assay [10] (setting [26]) it was 1.07. For the same compound, the fold change in assay [11] (stronger effect = lower value) was 0.845 (inactive); in assay [11] (setting [27]), 3.3. Further, the cell count in [11] (setting [28]) is 10900; in [11] (setting [29]) it was 12900.
As to `COC(=O)C(c1ccccc1)C1CCCCN1` (centres undefined), in assay [9], the parasite load remaining was 51.8% (inactive). Also, in assay [9], the viability turned out to be 106%. Further, in assay [10], the red/green cell ratio (normalised) was 0.97 (inactive). The normalised cell number in assay [10] (setting [25]) amounted to 1.07; in assay [10] (setting [26]) it was 1.04. Further, the fold change in [11] (stronger effect = lower value) is 0.909 (inactive); in assay [11] (setting [27]), 3.99. Further, the cell count in assay [11] (setting [28]) amounted to 12600; in assay [11] (setting [29]) it was 13900. For the same compound, the remaining NAD in assay [12] is 10 nM (inactive). The luciferase signal in assay [13] was 44 AU (inactive).
The remaining activity is the signal under treatment as a percentage of the control signal. Take `c1ccc2c(c1)[I+]c1ccccc1-2`: in assay [14], the period change was -1.22 h (inactive). The inhibition in assay [15] is -5% (inactive). In assay [16], the fluorescence ratio (interference) was 1 (inactive). For the same compound, the results for the remaining activity in [17] and in [18] were 106% (inactive) and 103% (inactive), respectively. Further, the fold change is 1.1 (inactive) and 0.717 (inactive) and 0.928 (inactive) in assay [11] (stronger effect = lower value); 1.26 and 1.66 and 0.513 in [11] (setting [27]). Besides, the cell count in assay [11] (setting [28]) was 1170 and 692 and 1240; in assay [11] (setting [29]), 1070 and 966 and 1340. Also, the fold fluorescence in assay [19] was 9.07 [at 179.1 µM] (inactive). The compound was called active in [20]. The z-score in assay [21] is -1.03 (inactive) and -1.25 (inactive).
In the case of `CC1=NN=C(c2ccc(N)cc2)c2cc3c(cc2C1)OCO3`, the period change in [14] is 0.095 h (inactive). For the same compound, in [15], the inhibition was 3% (inactive). Further, the fluorescence ratio (interference) in assay [16] was 1 (inactive). Moreover, the remaining activity in [17] is 114% (inactive); in [18] it was 78.1% (inactive). Moreover, the call in assay [22], in assay [23], in assay [24] and in assay [20] was inactive. Also, the fold change was 1.05 (inactive) and 1 (inactive) in assay [11] (stronger effect = lower value); 0.665 and 1.11 in assay [11] (setting [27]). For the same compound, the cell count in [11] (setting [28]) was 10000 and 7840; in [11] (setting [29]), 9520 and 7820. Moreover, the z-score in assay [21] was 0.825 (inactive) and 4.29 (active).
With `C[C@]12CCC(=O)C=C1CCC1C2CC[C@@]2(C)C1CC[C@@H]2O` (some centres undefined), in assay [1], the inhibition is -4.21%. This compound had a score in assay [2] of -1.11. The compound also returned a rescue above control in assay [3] of 4.25. The cytochrome c release ratio in [4] turned out to be 1.03. In [5], the inhibition of aggregation is -1.96%. In addition, the glutamate uptake change in [6] is 18.8%. For the same compound, the aggregation suppression score in assay [8] was -0.43. For the same compound, the parasite load remaining in assay [9] is 68.4% (inactive). Besides, the viability in [9] was determined as 110%. Besides, the red/green cell ratio (normalised) in assay [10] was 1.12 (inactive). The normalised cell number in [10] (setting [25]) was 0.76; in assay [10] (setting [26]) it was 0.85. For the same compound, the results for the fold change in assay [11] (stronger effect = lower value) and in assay [11] (setting [27]) were 0.943 (inactive) and 2.07, respectively. Moreover, the cell count in assay [11] (setting [28]) was 10700; in assay [11] (setting [29]), 11300.
On to `O1[As]2O[As]3O[As]1O[As](O2)O3`, for which the parasite load remaining in assay [9] is 61.8% (inactive). In addition, the viability in assay [9] came out at 103%. Also, the red/green cell ratio (normalised) in assay [10] was 0.77 (inactive). Besides, the normalised cell number in assay [10] (setting [25]) was 1.19; in [10] (setting [26]), 0.92. Besides, the fold change in assay [11] (stronger effect = lower value) was 0.844 (inactive); in [11] (setting [27]), 2.16. In addition, the cell count stood at 11700 in assay [11] (setting [28]) and 13900 in assay [11] (setting [29]).
